Data: PubChem BioAssay (NCI)
Several values for one entry are separate records, joined by “and”; a condition that tells them apart may be missing. Equal values may be shown once. This is part of a sample that, as a whole, favours compounds with a hit. Of some 79,000 tested, about 15% had one in any assay. Rule as the data show it: active = growth inhibition above about 70%; inactive = the rest.

Tests used:
[1] = NCI Yeast Anticancer Drug Screen. Data for the rad50 strain (AID 155);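 also: 0% = growth of vehicle-only cultures of the same strain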; conditions: S. cerevisiae rad50 strain growth inhibition, hits give high values; at 50.0 µM unless noted
How it was run: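 Yeast carrying a defined DNA repair defect were exposed to test compounds, and growth was compared with vehicle-treated controls to give percent inhibition.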

[2] = NCI Yeast Anticancer Drug Screen. Data for the mec2-1 strain (AID 157); conditions: S. cerevisiae mec2-1 strain, hits give high values; at 50.0 µM unless noted
How it was run: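 Compounds were applied to mec2-1 yeast cells. Their growth was then compared with that of vehicle-treated cultures to give growth inhibition.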

[3] = NCI Yeast Anticancer Drug Screen. Data for the sgs1 mgt1 strain (AID 161);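 also: 0% = growth of cultures given vehicle only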; conditions: S. cerevisiae sgs1 mgt1 strain, hits give high values; at 50.0 µM unless noted
How it was run: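 Growth of a repair-deficient yeast mutant was monitored after compound treatment and expressed as inhibition relative to vehicle-treated cultures.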

[4] = NCI Yeast Anticancer Drug Screen. Data for the cln2 rad14 strain (AID 165);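 also: 0% = growth equal to vehicle treated cultures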; conditions: S. cerevisiae cln2 rad14 strain, hits give high values; at 50.0 µM unless noted
How it was run: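 Strain: cln2 rad14 yeast, altered in cell cycle control and DNA damage repair. Read-out: growth inhibition vs vehicle.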

[5] = NCI Yeast Anticancer Drug Screen. Data for the bub3 strain (AID 167); conditions: S. cerevisiae bub3 mutant strain, hits give high values; at 50.0 µM unless noted
How it was run: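 Compounds were applied to a genetically altered yeast strain carrying a cell-cycle control defect. Growth inhibition was scored against vehicle-treated controls.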

[6] = NCI Yeast Anticancer Drug Screen. Data for the mlh1 rad18 strain (AID 175); conditions: S. cerevisiae mlh1 rad18 strain growth inhibition, hits give high values; at 50.0 µM unless noted
How it was run: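 A repair-deficient yeast strain is exposed to test compound, and growth is scored relative to vehicle-treated controls.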

Measured: growth inhibition

CCCCCCCCCCCCC
inactive: [1] -36.4% | [2] -45.8% | [3] -18.2% | [4] 3.7% | [5] -50% | [6] -20.9%

CCSCCC#N
inactive: [1] 11.2% | [2] 4.75% | [3] -13% | [4] 0.3% | [5] 8.1% | [6] -10.2%

CC1CCC(c2ccccc2)(c2ccccc2)C1=O (stereo not given)
inactive: [1] 11.8% | [2] -1.8% | [3] -2.5% | [4] -15% | [5] -1.15% | [6] -2.25%

O=Nc1c(O)c2ccccc2[nH]c1=O
inactive: [1] 15.6% | [2] 33.6% | [3] 34.6% | [4] 24.9% | [5] 57.5% | [6] 30.4%

CN(C)/N=C/C=C1\N=C(c2ccccc2)OC1=O
inactive: [1] 5.75% | [2] -10.6% | [3] -17.9% | [4] -45.7% | [5] -0.75% | [6] -10.9%

CC(O)c1ccc[cH-]1.CC(O)c1ccc[cH-]1.[Fe+2] (stereo not given)
inactive: [1] -22% | [2] 4% | [3] -5.55% | [4] -33.1% | [5] 28.7% | [6] 5.7%

CO[C@H]1C[C@H](n2cc(C)c(=O)[nH]c2=O)O[C@@H]1CO
inactive: [1] -6.55% | [2] -9.75% | [3] -39.9% | [4] -10.7% | [5] -9.3% | [6] -25.8%

COc1ccc(OC)c(N)c1
inactive: [1] -4.3% | [2] -8.4% | [3] -7.55% | [4] 16.4% | [5] 3.6% | [6] -22.9%

c1ccc(-c2nc3ccccc3s2)cc1
inactive: [1] 25.2% and 18.6% | [2] -22.4% and -0.5% | [3] 24.1% and -17.9% | [4] 23.8% and -20.2% | [5] 8.55% and -4.35% | [6] 40.4% and 2.6%

O=c1[nH]nc(-c2ccccc2)nc1/C(=N\Nc1ccccc1)c1ccccc1
inactive: [1] 15.5% | [2] -12.3% | [3] 1.05% | [4] 0.85% | [5] 12.5% | [6] 14.7%

c1ccc(-n2ncnn2)cc1
inactive: [1] -6.5% | [2] -11.3% | [3] -8.55% | [4] -41.1% | [5] 24.4% | [6] -1.75%

CC(=O)c1ccc2c(c1)NC(=O)CC(C)N2 (stereo not given)
inactive: [1] 0.65% | [2] -1.25% | [3] 11.9% | [4] -25.6% | [5] 5.05% | [6] 0.3%

O=C(Cc1nc2ccc(C(=O)c3ccccc3)cc2[nH]c1=O)C(=O)Nc1ccc(C(F)(F)F)cc1[N+](=O)[O-]
inactive: [1] 8.45% | [2] 14.7% | [3] -3.9% | [4] -6.25% | [5] -12.1% | [6] 18.1%

NCCCOB(OCCCN)OCCCN
inactive: [1] 8.3% | [2] -7.4% | [3] -17.1% | [4] -20.2% | [5] -2.45% | [6] -10.2%

C[N+]1(CCN=C=NC2CCCCC2)CCOCC1
inactive: [1] -11.9% | [2] 10.8% | [3] 16.9% | [4] -12.2% | [5] 17.9% | [6] 14.4%

Cc1ccccc1-c1nc2c(N)nc(N)nc2nc1N
inactive: [1] -4.2% | [2] -12.8% | [3] -23.6% | [4] -18.9% | [5] -36.9% | [6] -62%

COc1ccc2[nH]c3c(C)c4c(c(C)c3c2c1)CN(C)C=C4
inactive: [1] 45.6% | [2] 48.2% | [3] 62.7% | [4] 21.2% | [5] 65.8% | [6] 8.95%

CCCOC(=O)N(C)c1ccccc1
inactive: [1] 17.8% | [2] -10.3% | [3] 2.95% | [4] -32.3% | [5] -22.6% | [6] -2.1%

O=[N+]([O-])c1ncccc1O
inactive: [1] 12.2% | [2] -2.75% | [3] -4.5% | [4] 9.35% | [5] 12% | [6] 15.9%

CC(O)CNc1nc(N)[nH]c(=O)c1[N+](=O)[O-] (stereo not given)
inactive: [1] 4.45% | [2] 2.35% | [3] 1.45% | [4] -41.5% | [5] -9.95% | [6] -1.6%

CCOC(CC(=O)NCCNC(C)=O)OCC
inactive: [1] 38% | [2] 4.6% | [3] 7.2% | [4] 2.05% | [5] 18.4% | [6] 43.1%

C=C(C)C(=O)O[C@H]1[C@H]2[C@H](OC(=O)[C@H]2C)[C@H](O)[C@@H](C)[C@@H]2C=CC(=O)[C@]21C
inactive: [1] 31.3% | [2] 30.5% | [3] 69.8% | [4] 47.2% | [5] 57.4% | [6] -31.1%

CC(C)(C)c1cc2c(O)c3cccc4c(=O)c5cccc6c5-c(c34)c2c(c1)c6=O
inactive: [1] 33.9% | [2] 15.1% | [3] -26.8% | [4] 7.2% | [5] 4.8% | [6] -11.2%

COc1cc2c(cc1OC)C(=O)/C(=C/c1cc(OC)c(OC)c(OC)c1)C2
inactive: [1] -33.8% | [2] -35.5% | [3] -69.8% | [4] -38.6% | [5] -12.8% | [6] -69%

N#Cc1[nH]c(=O)n(-c2ccc([N+](=O)[O-])cc2)c1N
inactive: [1] -29.4% | [2] -59.8% | [3] -25.1% | [4] -1.7% | [5] -12.1% | [6] -39.9%

O=C(O)c1ccc(NCC(O)COc2ccc([N+](=O)[O-])cc2)cc1 (stereo not given)
inactive: [1] -6.7% | [2] 4.85% | [3] -2.8% | [4] 5.4% | [5] -3.55% | [6] 0.25%

CCCCCCCCCCCCCCCCC(C(=O)O)C(O)(CC(=O)O)C(=O)O (stereo not given)
inactive: [1] 2.8% and 41.7% | [2] -14.7% and 16.6% | [3] 14.5% and 43.4% | [4] -10.7% and 16.6% | [5] -7.9% and 33.4% | [6] 7.25% and 31.6%

CN(C)Cc1cc(-c2c(Cl)cccc2Cl)no1
inactive: [1] -18.8% | [2] -10.5% | [3] -10.4% | [4] 4% | [5] 7.1% | [6] -13.6%

COC(=O)CCC(=O)Nc1cc(C)ccc1C
inactive: [1] -6.3% | [2] -19.9% | [3] -7.6% | [4] 4.5% | [5] -2.25% | [6] -12.2%

COc1ccc(CCC(=O)c2ccc(N)cc2)cc1
inactive: [1] -22.1% | [2] -16.4% | [3] -0.65% | [4] -11.5% | [5] -3.75% | [6] -22.3%

CSCCSC
inactive: [1] 10.2% | [2] 4.6% | [3] -0.1% | [4] 13.4% | [5] 3.4% | [6] 3.65%

O=C(O)CS(=O)c1ccc2c3c(cccc13)C(=O)c1ccccc1-2 (stereo not given)
inactive: [1] 14.7% | [2] -12.5% | [3] -38.5% | [4] -0.05% | [5] -30.8% | [6] 1.7%

CCN1c2ccccc2CC(CCCN(C)C)(C(N)=O)c2ccccc21 (stereo not given)
inactive: [1] 3.8% | [2] 12.3% | [3] 18.2% | [4] 9.45% | [5] -1.85% | [6] -8.25%

COc1cc(OC)c2c(c1)C(C)(C)CCC2(C)C
inactive: [1] 9.2% | [2] 2.9% | [3] -7.45% | [4] -23.4% | [5] 16.2% | [6] 4.4%

CC(=O)CC(=O)NCC1CCC(CNC(=O)CC(C)=O)CC1 (stereo not given)
inactive: [1] -26.6% | [2] -33% | [3] -13.9% | [4] -1.45% | [5] -54.3% | [6] -48.8%

O=C(C(/C=N/C(=S)NC1C(=O)Nc2ccccc21)=C(/O)c1ccccc1)c1ccccc1 (stereo not given)
inactive: [1] 9.6% | [2] -0.85% | [3] 16.9% | [4] 27.5% | [5] 21.7% | [6] -9.4%

Cc1ccc(NC(=O)CCS)cc1
inactive: [1] -1.75% | [2] -25.9% | [3] 9.5% | [4] 2.1% | [5] -13.2% | [6] 15.9%

COc1ccc2c(c1)[nH]c1c3ccc(OC)cc3oc(=O)c21
inactive: [1] -52% | [2] -50% | [3] -35.5% | [4] 1.95% | [5] -38.6% | [6] -33.9%

COc1ccc2oc(=N)c(C(=O)Nc3ccccc3)cc2c1
inactive: [1] 24.2% | [2] 20.1% | [3] -10.5% | [4] 4.9% | [5] -4.85% | [6] -38.4%

CNC(=O)C1C(=O)NC(=O)C1=C1CCCC1 (stereo not given)
inactive: [1] 11.2% | [2] -1.1% | [3] 4.8% | [4] -58.8% | [5] 8.1% | [6] -14.6%
